# HT1080NT lethal – kills 2HG-producing HT-1080-NT fibrosarcoma cells | HT-1080-NT fibrosarcoma viability, CellTiter-Glo ATP luminescence, 48 h | Potency, µM (doses to about 46.1 µM), without a hit: at the top dose activity, negative = less viability, most hits filed as cytotoxic | 360,000 compounds, 1.6% hits;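 also: NT is the 2HG producing partner of a matched IDH1 knockdown line; potency is read from the fitted curve at half-maximal effect; 0% = DMSO-treated cells and -100% = media-only wells without cells; nearly all actives have a fitted effect of over 55% in size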
#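 HT-1080-NT fibrosarcoma cells (2HG-overproducing), 750 cells/well in RPMI with 5% FBS, dosed after 2 h and incubated 48 h at 37C. CellTiter-Glo luminescence normalized to DMSO and no-cell wells; concentration-response curves fitted and classed.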
# Giardia kill – kills Giardia lamblia; activity change, % at 7.66 µM, hits read low; Giardia lamblia trophozoite viability; 340,000 compounds, 0.15% hits; in the data active = activity change below about -80%; inconclusive = between about -30% and that limit;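 also: parasites exposed to compound for two days anaerobically before the ATP read; % is scaled to controls: 0 for no effect and ±100 for the full control effect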
#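 Viability, read as ATP luminescence: trophozoites at 100 cells/well, compound added, 48 hrs anaerobic at 37 deg C, then 15-30 min room-temperature development before reading.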
# HT1080 IDH1KD tx – kills HT-1080 cells with IDH1 knockdown | HT-1080 IDH1 knockdown viability, ATP luminescence, 48 h | Potency, µM (doses to about 46.1 µM), for the others: at the highest dose activity, negative = toxicity, hits mostly cytotoxic | 360,000 compounds, 2% hits;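 also: potency is read from the fitted curve at half-maximal effect; 0% = DMSO wells and -100% = cell-free medium wells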
#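 Using the IDH1-knockdown HT-1080 line run in the same batch and compound series as the NT line, viability after 48 h at 37 °C was determined by CellTiter-Glo luminescence and expressed as % activity.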
# TGFb SMAD3 inh – inhibitors of TGF-b signaling | Potency, µM (titrated, usually from 46.1 µM), inactives show at the highest dose activity, negative = inhibition, actives largely listed as inhibitors | HepG2 CAGA-GFP TGF-b/SMAD3 reporter, GFP fluorescence, 18 h; TGF-beta stimulated, 500 pg/mL final | AID 588855 | 410,000 compounds, 1.2% hits; also: potency is read from the fitted curve at half-maximal effect; % is scaled to controls: 0 for no effect and ±100 for the full control effect; nearly all actives have a fitted effect of over 65% in size
#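 Read-out: total well GFP (ex488/em500-530) summed from mean per-cell fluorescence. Cells: HEPG2 CAGA-GFP, 1% FBS DMEM, 18 h at 37 degrees C with 500 pg/mL final TGF-beta. Unstimulated wells served as the full-inhibition control; stimulated DMSO wells = 0%.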
# HepG2 viability – HepG2 cytotoxicity, counter-screen for TGF-b inhibitors. 410,000 compounds, 0.76% hits. AID 588856. HepG2 CAGA-GFP viability, ATP luminescence, 18 h. Potency, µM (doses to about 46.1 µM), for inactives: at the highest dose activity change, negative = cytotoxicity, usual class: cytotoxic; also: potency is read from the fitted curve at half-maximal effect
#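 CellTiter-Glo luminescence gave cytotoxicity after 18 hours at 37 degrees C. The cells were HepG2 CAGA-GFP in 1% FBS DMEM, stimulated with 500 pg/mL TGF-beta after compound addition. %Activity was normalised to no-cell wells (complete cell-killing) and DMSO (no toxicity), and curves were fitted and classified.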
# IL1B secr inh – inhibitors of inflammasome signaling (IL-1 beta secretion) | activity change, % at 57.5 µM | 360,000 compounds, 4.7% hits | THP-1 LPS/ATP IL-1B secretion, AlphaLISA, 16 h; active compounds read low | AID 743279; in the data active = activity change below about -50%; inconclusive = mostly about -30% to -49%; also: % is scaled to controls: 0 for no effect and ±100 for the full control effect
#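 Secreted IL-1B measured by AlphaLISA bead assay after 16 h compound exposure of THP-1 cells; compounds (final up to 57.5 uM) added 1 h before LPS (250 ng/mL) and ATP (1.25 mM) stimulation; lower signal means less secretion.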
# Starred values were filed as active, the others as inactive; u = inconclusive; x = no result shown; [ ] = dose if it differs, or a comment. In the library only some 6.5% were active in any assay of this set; here they are far more common. Unless noted, calls follow the shape of the dose curve; as a rule, active = well fitted curve in the direction sought with a large enough effect; inconclusive = small, poorly fitted or top-dose-only effect, or another doubt; inactive = no such curve, though single readings can be large; an effect the other way counts as inactive or inconclusive.
SMILES,HT1080NT lethal,Giardia kill,HT1080 IDH1KD tx,TGFb SMAD3 inh,HepG2 viability,IL1B secr inh
CCOC(=O)c1c(-c2ccc(OC)c(OC)c2)csc1NC(=O)C1CCCO1 (configuration not stated),-20.0%,-1.6,-4.6%,0.5%,6.7%,-66.8*
Cc1nc(N/N=C/c2cccc([N+](=O)[O-])c2)cc(N2CCCCC2)n1,-0.6%,x,10.4%,-0.5%,5.7%,26.4
CC1CCC/C=C/C(=O)c2c(O)cc(O)cc2CC(=O)O1 (configuration not stated),18.4µM*,20.5,20.6µM*,7.08µM*,-68.0%,-115.0*
COc1cc(OC)nc(Nc2nc(C(N)c3ccccc3)cs2)n1 (configuration not stated),-22.3%,x,-11.8%,38.8%,-5.7%,-56.2*
CCOc1ccc(/C=C/c2nc(C#N)c(NCCCN(C)C)o2)cc1,u,29.0,u,u,-27.8%,-76.0*
O=Cc1ccc(-c2cccs2)s1,-5.4%,7.7,-7.7%,5.62µM*,-10.4%,31.5
Clc1cccc2c1Sc1ccccc1CC2N1CCNCC1 (configuration not stated),23.1µM*,-14.9,18.4µM*,u,-110.1%,x
CN(C)c1nc2c(N)ncnc2n1C1OC(CO)C(O)C1O (configuration not stated),8.7%,-8.3,26.7%,-0.9%,18.4%,1.2
O=C(CN1CCN(CC(=O)c2ccc(F)cc2)CC1)Nc1ccccc1Cl,2.7%,0.3,7.9%,0.0%,1.5%,9.9
CC(=O)C(=Cc1ccc(C(=O)O)cc1)C(C)=O,0.3%,-14.2,0.3%,0.1%,-14.5%,13.0
CC(=O)N1c2ccccc2C(=O)C1N1CCN(c2ccc(F)cc2)CC1 (configuration not stated),x,x,x,-16.7%,-16.6%,x
Cc1ccc(NS(=O)(=O)c2ccc(C(=O)N3CC(C)OC(C)C3)cc2)cc1 (configuration not stated),-1.4%,-4.8,-13.1%,-29.6%,-13.0%,74.1
CC(=O)N1CCN(c2ccc(NC(=O)c3ccc4c(c3)OCCO4)cc2)CC1,0.0%,-4.2,-20.0%,5.2%,-15.8%,-10.8
CCOC(=O)C1=C(N)Oc2cc(O)ccc2C1c1cccc([N+](=O)[O-])c1 (configuration not stated),7.31µM*,6.8,5.8µM*,-24.1%,5.4%,-97.5*
CCn1cc([N+](=O)[O-])c(C(=O)N2N=C(c3ccc4ccccc4c3)CC2c2cc(Br)ccc2O)n1 (configuration not stated),20.6µM*,3.1,u,20µM*,-55.6%,u
CN(CCc1ccccn1)C(=O)CCC1CCCN(C(=O)c2ccccn2)C1 (configuration not stated),0.4%,-1.4,-0.9%,9.0%,1.2%,19.0
CC(=O)N1c2ccc(S(=O)(=O)N3CCC(C(=O)NCc4ccccc4Cl)CC3)cc2CC1C (configuration not stated),2.3%,-22.9,0.0%,25.4%,-6.1%,-6.1
COc1cccc(CN(C)C(=O)c2ccc(Cl)c(S(=O)(=O)N3CCCCCC3)c2)c1OC,-0.4%,-8.0,-10.0%,-29.7%,-24.0%,-53.3*
Cc1cc(S(=O)(=O)N2CCN(c3ccccc3F)CC2)ccc1-n1cnnn1,2.3%,12.8,-1.6%,-1.7%,-13.0%,-52.7*
CCCCc1c(-c2ccc(F)cc2F)ncn1CCc1ccccc1OC,u,x,u,x,x,-70.9*
O=C(CNC(=O)c1ccc(Br)cc1)c1ccccc1,-6.7%,-6.3,-2.2%,-20.0%,-12.2%,-65.4*
Cc1cc(C(=O)Nc2ccc(C)c(C)c2)n(-c2ccccc2)n1,0.3%,-19.7,13.1%,0.6%,-22.5%,-2.6
C/C(=N\Nc1nc2ccccc2[nH]1)c1ccc2c(c1)OCO2,u,10.0,u,u,-28.4%,-83.2*
Clc1cccc(CSc2nnc(-c3c[nH]c4ccccc34)o2)c1,u,-24.5,u,u,12.6µM*,12.2
CN(CCNC(=O)c1cc2c(=O)n(C)c3ccccc3c2n1C)Cc1ccccc1,-25.8%,-9.1,-0.8%,u,-37.1%,u
SMILES,HT1080NT lethal,Giardia kill,HT1080 IDH1KD tx,TGFb SMAD3 inh,HepG2 viability,IL1B secr inh
CCc1nc(SCC(=O)Nc2cc(C)on2)c2c(C)c(C)sc2n1,-8.7%,17.9,3.0%,-5.3%,1.1%,0.0
COc1cc(NC(=O)Nc2nc(C(N)CCc3ccccc3)cs2)cc(OC)c1OC (configuration not stated),18.4µM*,x,u,u,-89.3%,u
CCc1nc2ccc(C(=O)Nc3cc(-c4ccccc4)ccc3OC)cn2c1N(C)CCCc1ccccc1,u,x,u,5.0%,-32.7%,-7.6
CCC(=O)N1CCN(c2nc3ccccc3s2)CC1,-8.6%,18.9,-10.3%,-11.3%,9.9%,-4.2
Cc1sc2ncnc(NCc3ccccc3)c2c1C,-29.0%,17.6,-24.7%,10.7%,-44.8%,-67.8*
COc1cccc(Nc2nc(-c3ccccc3)nc3ccccc23)c1,u,-6.4,u,u,-68.0%,-73.0*
c1ccc2nc(-c3cc4ccccc4s3)ccc2c1,x,x,x,-1.7%,-12.7%,x
CC(C)(CN1CCNCC1)NS(=O)(=O)c1ccc(Cl)cc1,-3.5%[9.24 µM],15.6,u,u,25.1µM*,0.0
O=C(Nc1ccc(F)cc1)c1sccc1SCc1cccc(C(F)(F)F)c1,12.6µM*,8.8,17.8µM*,u,-3.6%,-20.8
Cc1cc(C)n(CCCNC(=O)CN(C)S(=O)(=O)c2ccc(Cl)cc2)n1,-2.4%,1.7,-0.4%,-15.4%,-1.4%,-8.8
CC1(C)CC(NC(=O)c2cccc(S(=O)(=O)N(Cc3ccccc3)c3ccccc3)c2)CC(C)(C)N1,-2.7%,-4.2,-1.7%,u,14.1µM*,-80.7*
Cc1ccc(-c2cc3cccc[n+]3cc2-c2ccc(C)cc2)cc1,u,53.2,u,u,-13.2%,-88.4*
O=S1(=O)C[C@H](N2CCOCC2)[C@@H](COCc2ccccc2)N1,19.6%,x,9.0%,-9.3%,-11.4%,-9.3
Cc1cccc(/C=C2\Oc3cc(OS(C)(=O)=O)ccc3C2=O)c1,u,4.3,-22.6%,u,-34.1%,-55.8*
C[C@H](CO)N1C[C@H](C)[C@@H](CN(C)S(=O)(=O)c2ccc(F)cc2)Oc2c(NC(=O)NC3CCCCC3)cccc2C1=O,1.3%,-14.5,2.2%,-11.1%,-9.0%,-56.2*
Cc1cc(S(=O)(=O)N2CCN(c3ccc(F)cc3)CC2)ccc1-n1cnnn1,-1.9%,-11.6,0.0%,4.9%,-6.0%,8.0

# Screening data as filed in PubChem.
